Experimental data as given in PubChem BioAssay.
For some of these results: Potency and affinity values are given separately. Results filed as inconclusive are left out. The list shows a part of the results. Active and inactive are the calls of the source.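 Rule for the calls, unless noted: active = signal-lowering compounds whose fitted half-maximal concentration is at or below twice the top tested dose in every run; inconclusive = runs disagree, flat 30 to 70% inhibition, or poor curve fit; inactive = the rest.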

Assay: small-molecule DNA binding by polarization – biochemical, fluorescence polarization, cherry-pick, counter-screen for EWS/Fli inhibitor project, dose response (AID 720586;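 active = fitted curve reaches a 35% signal fall AC35 below twice the sample's top valid tested dose, actives reach about 48 µM in these data; inactive = the rest, including activity in the rising direction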;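 note: 0% = neutral control median and -100% = 10 µM mitoxantrone control median; lower polarization ratio signals compound binding to DNA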)
Details: salmon sperm DNA acridine orange fluorescence polarization; series mostly up to 68 µM; activity change, negative = DNA binding: at the top concentration

Question: For `N#C[C@@H]1[C@H](c2ccc(C#Cc3cccc(F)c3)cc2)[C@@H](CO)N1C(=O)C1CCCC1`, which “activity change, negative = DNA binding” value is on record?
Answer: Its value is 9.84% (inactive).

Question: For `C[C@H](CO)N1C[C@H](C)[C@H](CN(C)CC2CCCCC2)Oc2ccc(NC(=O)CCCCCC(=O)Nc3ccccc3N)cc2CC1=O`, which “activity change, negative = DNA binding” value is on record?
Answer: The value was -3.41% [at 56 µM] (inactive).

Question: For `CC(=O)Nc1ccc(S(=O)(=O)Nc2ccc(N3CCCCC3)cc2)cc1`, which “activity change, negative = DNA binding” value is on record?
Answer: The value was -2.53% (inactive).

Question: With `CCn1c(/C=N/NC(=O)c2ccc(OC)cc2)nc2ccccc21` as the molecule, how does the “activity change, negative = DNA binding” value read?
Answer: Its value is -15.6% (inactive).

Question: Which “activity change, negative = DNA binding” value does the source give for `Cc1noc(C)c1NC(=O)Nc1ccc2c(c1)CC(=O)N([C@@H](C)CO)C[C@@H](C)[C@@H](CN(C)Cc1ccc(Cl)c(Cl)c1)O2` here?
Answer: The value was 0.128% (inactive).

Question: For `COc1ccc(/C=C2\SC(=S)N(CCCC(=O)NC3CCCC3)C2=O)cc1OC`, which “activity change, negative = DNA binding” value is on record?
Answer: The value was -20.3% (inactive).

Question: Which “activity change, negative = DNA binding” value does the source give for `COC(=O)Cc1[nH]n(-c2nc3ccccc3s2)c(=O)c1C(C)=Nc1ccc(OC)cc1` here?
Answer: The value was 0.058% (inactive).

Question: For `C(=N\Nc1ccc2ccccc2n1)/c1ccc2c(c1)OCO2`, which “activity change, negative = DNA binding” value is on record?
Answer: The value was -7.95% (inactive).

Question: With `CN(CCO)c1ccc(/C=N/Nc2nncc3ccccc23)cc1` as the molecule, how does the “activity change, negative = DNA binding” value read?
Answer: The value was -11.9% (inactive).

Question: With `CCOc1cc2[nH]c(=S)n(Cc3ccc(C(=O)N4CCN(C)CC4)cc3)c(=O)c2cc1OCC` as the molecule, how does the “activity change, negative = DNA binding” value read?
Answer: Its value is -9.45% (inactive).

Question: Which “activity change, negative = DNA binding” value does the source give for `Cc1ccc(C)c(S(=O)(=O)N2CCN(c3ncnc4sccc34)CC2)c1` here?
Answer: The value was 3.59% (inactive).

Question: With `OCCN1CCN(C(=S)c2ccc(-c3ccccc3)cc2)CC1` as the molecule, how does the “activity change, negative = DNA binding” value read?
Answer: The value was 8.55% (inactive).

Question: With `COC(=O)C[C@@H]1CC[C@@H]2[C@H](COc3ccc(NC(=O)c4cccc(F)c4)cc3C(=O)N2C)O1` as the molecule, how does the “activity change, negative = DNA binding” value read?
Answer: Its value is -10.5% (inactive).

Question: With `COc1ccc(-c2nc3c(s2)CCc2onc(-c4ccc(OC)cc4)c2-3)cc1` as the molecule, how does the “activity change, negative = DNA binding” value read?
Answer: The value was -8.71% (inactive).

Assay: CMV-driven luciferase expression suppression in HEK293 – cell-based, luminescence, dry powder, counter-screen for Pax8 inhibitor project, dose response (AID 743020);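 note: HEK293 cells stably expressing the CMV luciferase reporter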
Details: HEK293 CMV-luciferase reporter, SteadyGlo luminescence, 24 h; series mostly up to 35 µM; activity change, negative = inhibition: at the top concentration

Question: With `C=C(C)c1nc(Oc2ccccc2)nc(Oc2ccccc2)n1` as the molecule, how does the “activity change, negative = inhibition” value read?
Answer: The value was 5.54% (inactive).

Question: Which “activity change, negative = inhibition” value does the source give for `Cn1c(CCN2CCCC2)nc2cc(NS(=O)(=O)c3ccccc3)ccc21` here?
Answer: Its value is 4.33% (inactive).

Question: With `O=C(c1cc([N+](=O)[O-])ccc1N1CCOCC1)N1CCN(c2ccccc2)CC1` as the molecule, how does the “activity change, negative = inhibition” value read?
Answer: The value was -25.1% (inactive).

Question: Which “activity change, negative = inhibition” value does the source give for `CCN(CC)S(=O)(=O)c1cc(NC(=O)Cn2ncc(Cl)c(Cl)c2=O)ccc1C` here?
Answer: Its value is -17.5% (inactive).

Question: Which “activity change, negative = inhibition” value does the source give for `Cc1cccc(N(Cc2cc(=O)[nH]c3ccccc23)C(=O)CCl)c1` here?
Answer: The value was -1.21% (inactive).

Question: With `COc1ccc(/C=N/NC(=O)c2[nH]c3ccc(Br)cc3c2-c2ccccc2)cc1` as the molecule, how does the “activity change, negative = inhibition” value read?
Answer: The value was 125% (inactive).

Question: For `COc1ccccc1C(=O)Nc1nc2ccccc2[nH]1`, which “activity change, negative = inhibition” value is on record?
Answer: The value was 53.6% (inactive).

Question: Which “activity change, negative = inhibition” value does the source give for `Cc1ccc(Cl)cc1N1CCN(C(=O)c2noc(C)c2[N+](=O)[O-])CC1` here?
Answer: The value was 8.21% (inactive).

Question: Which “activity change, negative = inhibition” value does the source give for `O=C(Nc1cccc(NC(=O)c2cccs2)c1)c1ccc([N+](=O)[O-])o1` here?
Answer: The value was 13.9% (inactive).

Question: Which “activity change, negative = inhibition” value does the source give for `CCc1cc(-c2n[nH]c(C)c2-c2nc3ccccc3n2C)c(O)cc1O` here?
Answer: Its value is 6.76% (inactive).

Question: Which “activity change, negative = inhibition” value does the source give for `O=C(NCc1cc(C(F)(F)F)ccc1Cl)c1cccc2c1C(=O)c1ccc(N3CCC(N4CCCCC4)CC3)cc1S2(=O)=O` here?
Answer: The value was -3.91% (inactive).

Question: For `CCOC(=O)c1c(C)[nH]c2c1-c1ccccc1C(=O)C2=O`, which “activity change, negative = inhibition” value is on record?
Answer: The value was 6.64% (inactive).

Question: For `S=c1sc2c(Cl)ncnc2n1-c1ccccc1`, which “activity change, negative = inhibition” value is on record?
Answer: The value was 8.06% (inactive).

Question: With `CCOc1ccc(C(=O)C(CCC(CN(C)C)C(=O)c2ccc(OCC)cc2)CN(C)C)cc1` (configuration not stated) as the molecule, how does the “activity change, negative = inhibition” value read?
Answer: The value was -36.4% (inactive).

Question: Which “activity change, negative = inhibition” value does the source give for `Cc1ccc(NC(=O)Cn2ncc(Cl)c(Cl)c2=O)cc1S(=O)(=O)N1CCCCC1` here?
Answer: The value was 122% (inactive).

Question: Which “activity change, negative = inhibition” value does the source give for `COc1ccc(NC(=O)c2c(Nc3ccccc3)sc(C(=O)c3ccc(F)cc3)c2N)cc1` here?
Answer: Its value is -15.4% (inactive).

Question: For `O=C(NC1CCCCC1)C(c1cccnc1)N(C(=O)CCl)c1ccc(F)cc1` (configuration not stated), which “activity change, negative = inhibition” value is on record?
Answer: The value was 10.5% (inactive).

Question: For `O=C(CCl)N(Cc1ccccc1)c1ccccc1`, which “activity change, negative = inhibition” value is on record?
Answer: Its value is -1.57% (inactive).

Question: Which “activity change, negative = inhibition” value does the source give for `COc1cccc2c1C(=O)c1c(O)c3c(c(O)c1C2=O)CC(O)(C(=O)CO)CC3OC1CC(N(C)C)C(O)C(C)O1` (configuration not stated) here?
Answer: Its value is 5.83% (inactive).

Question: With `Nc1nc(=S)c2[nH]cnc2[nH]1` as the molecule, how does the “activity change, negative = inhibition” value read?
Answer: Its value is -14.4% (inactive).

Question: Which “activity change, negative = inhibition” value does the source give for `COC(=O)[C@]12CCCCC=C1N(Cc1ccc(Cl)cc1Cl)C(=O)[C@H](CC(=O)N1CCN(C(=O)c3ccco3)CC1)C2` here?
Answer: The value was 4.73% (inactive).

Question: For `Cn1ncc2c(O/N=C(\N)c3ccc(C(F)(F)F)cc3)ncnc21`, which “activity change, negative = inhibition” value is on record?
Answer: Its value is 7.5% (inactive).

Question: Which “activity change, negative = inhibition” value does the source give for `COc1cc(OC)c2c(-c3cccc(-c4ccc(OC)c(F)c4)c3)cc(=O)oc2c1` here?
Answer: Its value is -18.4% (inactive).

Question: With `Cc1cnc(NC(=O)c2ccc3c(c2)OCCO3)s1` as the molecule, how does the “activity change, negative = inhibition” value read?
Answer: The value was 10% (inactive).

Question: With `COCCn1c(C)cc(C2=NNC(=NC3CC3)SC2)c1C` as the molecule, how does the “activity change, negative = inhibition” value read?
Answer: The value was -20% (inactive).

Question: With `C(=Cc1cnc2ccccc2n1)c1ccc2c(c1)OCO2` as the molecule, how does the “activity change, negative = inhibition” value read?
Answer: The value was -41.1% (inactive).

Assay: general cell-killing toxicity readout – plate reader, dry powder samples, cytotoxicity control for PAX8 inhibitor project, dose response (AID 743021; call rule not given here)
Details: cell line, non-specific cytotoxicity counter-screen; series mostly up to 35 µM; activity change, negative = cytotoxicity: at the top concentration

Question: Which “activity change, negative = cytotoxicity” value does the source give for `C=C(C)c1nc(Oc2ccccc2)nc(Oc2ccccc2)n1` here?
Answer: The value was 9.72% (inactive).

Question: With `Cn1c(CCN2CCCC2)nc2cc(NS(=O)(=O)c3ccccc3)ccc21` as the molecule, how does the “activity change, negative = cytotoxicity” value read?
Answer: The value was -9.54% (inactive).

Question: Which “activity change, negative = cytotoxicity” value does the source give for `O=C(c1cc([N+](=O)[O-])ccc1N1CCOCC1)N1CCN(c2ccccc2)CC1` here?
Answer: Its value is 16% (inactive).

Question: Which “activity change, negative = cytotoxicity” value does the source give for `CCN(CC)S(=O)(=O)c1cc(NC(=O)Cn2ncc(Cl)c(Cl)c2=O)ccc1C` here?
Answer: Its value is 4.1% (inactive).

Question: Which “activity change, negative = cytotoxicity” value does the source give for `COc1ccc(/C=N/NC(=O)c2[nH]c3ccc(Br)cc3c2-c2ccccc2)cc1` here?
Answer: Its value is -11% (inactive).

Question: With `O=C(Nc1cccc(NC(=O)c2cccs2)c1)c1ccc([N+](=O)[O-])o1` as the molecule, how does the “activity change, negative = cytotoxicity” value read?
Answer: Its value is 10.1% (inactive).

Question: For `CCc1cc(-c2n[nH]c(C)c2-c2nc3ccccc3n2C)c(O)cc1O`, which “activity change, negative = cytotoxicity” value is on record?
Answer: The value was -7.05% (inactive).

Question: Which “activity change, negative = cytotoxicity” value does the source give for `Cc1ccc(NC(=O)Cn2ncc(Cl)c(Cl)c2=O)cc1S(=O)(=O)N1CCCCC1` here?
Answer: The value was -8.93% (inactive).

Question: For `COc1ccc(NC(=O)c2c(Nc3ccccc3)sc(C(=O)c3ccc(F)cc3)c2N)cc1`, which “activity change, negative = cytotoxicity” value is on record?
Answer: Its value is -14% (inactive).

Question: Which “activity change, negative = cytotoxicity” value does the source give for `COc1cccc2c1C(=O)c1c(O)c3c(c(O)c1C2=O)CC(O)(C(=O)CO)CC3OC1CC(N(C)C)C(O)C(C)O1` (configuration not stated) here?
Answer: Its value is 33.6% (inactive).

Question: Which “activity change, negative = cytotoxicity” value does the source give for `COC(=O)[C@]12CCCCC=C1N(Cc1ccc(Cl)cc1Cl)C(=O)[C@H](CC(=O)N1CCN(C(=O)c3ccco3)CC1)C2` here?
Answer: Its value is -17.3% (inactive).

Question: For `COc1cc(OC)c2c(-c3cccc(-c4ccc(OC)c(F)c4)c3)cc(=O)oc2c1`, which “activity change, negative = cytotoxicity” value is on record?
Answer: Its value is -3.93% (inactive).
